Results on 21 compounds are retold here after PubChem BioAssay (NCI).

Experiment [1] can be described thus: NCI Yeast Anticancer Drug Screen. Data for the rad50 strain (AID 155).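 Further: 0% = growth of vehicle-only cultures of the same strain.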 To be noted: S. cerevisiae rad50 strain growth inhibition; at 50.0 µM; hits give high values. Put shortly: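 Inhibition values express reduced yeast growth in compound-treated cultures relative to vehicle-treated controls.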
Experiment [2] in a line: NCI Yeast Anticancer Drug Screen. Data for the mec2-1 strain (AID 157). To be noted: S. cerevisiae mec2-1 strain, at 50.0 µM, hits give high values. Put shortly:
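Mutant yeast (mec2-1) grown with compound; growth inhibition relative to vehicle control reported.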

Experiment [3] can be described thus: NCI Yeast Anticancer Drug Screen. Data for the sgs1 mgt1 strain (AID 161).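 Further: 0% = growth of cultures given vehicle only.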 To be noted: S. cerevisiae sgs1 mgt1 strain, at 50.0 µM, hits give high values. An outline of the steps: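 This yeast growth screen uses a strain with defined DNA-repair lesions; compound-treated growth is compared with vehicle-treated growth.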
Experiment [4] can be described thus: NCI Yeast Anticancer Drug Screen. Data for the cln2 rad14 strain (AID 165).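 Further: 0% = growth equal to vehicle treated cultures.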 To be noted: S. cerevisiae cln2 rad14 strain, at 50.0 µM, hits give high values. An outline of the steps:
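Readout is yeast growth inhibition versus vehicle-treated controls, using a strain with cln2 and rad14 alterations exposed to compound.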

Experiment [5] is described as follows: NCI Yeast Anticancer Drug Screen. Data for the bub3 strain (AID 167). To be noted: S. cerevisiae bub3 mutant strain, at 50.0 µM, hits give high values. Put shortly: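 Steps: expose the mutant yeast strain to compound; grow alongside vehicle-treated cultures; measure growth; express inhibition against the vehicle cultures.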
Experiment [6] can be described thus: NCI Yeast Anticancer Drug Screen. Data for the mlh1 rad18 strain (AID 175). To be noted: S. cerevisiae mlh1 rad18 strain growth inhibition; at 50.0 µM; hits give high values. Put shortly:
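Genetically defined yeast (DNA repair-deficient) exposed to compounds; growth inhibition determined relative to vehicle.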

The panel holds about 79,000 compounds, 15% with a hit somewhere; the sample as a whole holds those more often. A number with no mark means an inactive call. Calls of active or inactive are those of the source. No stated cut-off is given here; in the data, active means growth inhibition above about 70%; inactive means the rest.

`CCCCOC(=O)C(=O)/C(=C\n1c(=S)[nH]c2cc(C)ccc21)C(=O)C=C(C)C`: the growth inhibition is -15.6% in experiment [1]; -22% in experiment [2]; 3.05% in experiment [3]; -22.4% in experiment [4]; -10.7% in experiment [5]; -28.1% in experiment [6].

In the case of `C/C(CC(O)(C(F)(F)Cl)C(F)(F)Cl)=N\Nc1ccccc1`, the growth inhibition in experiment [1] is 28%; in experiment [2] it was 15.1%; in experiment [3], 6.55%; in experiment [4] it was 28.1%; in experiment [5], -0.9%; in experiment [6], 17.5%.

With `CC1CN(C(=S)Nc2ccccc2)CCN1c1ccccc1` (stereo unspecified), the growth inhibition was 4.15% in experiment [1]; -2.35% in experiment [2]; -4.15% in experiment [3]; -34.8% in experiment [4]; 9.3% in experiment [5]; -5.45% in experiment [6].

On to `CC(C)CC(=O)NC(Nc1ccc(S(=O)(=O)Nc2ncccn2)cc1)(C(F)(F)F)C(F)(F)F`, for which the growth inhibition in experiment [1] is -2.9%; in experiment [2] it was -9.95%; in experiment [3], 14.3%; in experiment [4] it was 20.6%; in experiment [5], -5.8%; in experiment [6], 6.8%.

On to `Cc1c(Cl)cccc1NC(=O)OC/C=C/c1ccccc1`, for which the growth inhibition was 3.2% in experiment [1]; 33.2% in experiment [2]; 14.8% in experiment [3]; -9.35% in experiment [4]; 5.6% in experiment [5]; -10.9% in experiment [6].

For the compound `Cc1ccc(N2CCCCN(c3ccc(C)cc3)/C(c3ccccc3)=C\2c2ccccc2)cc1`, the growth inhibition was -8.55% in experiment [1]; -7.3% in experiment [2]; -7% in experiment [3]; -8.2% in experiment [4]; -1.35% in experiment [5]; -29.9% in experiment [6].

With `C=CCSc1ncnc2c1c(Br)cn2C1OC(CO)C(O)C1O` (stereo unspecified), the growth inhibition was 96.3% (active) in experiment [1]; 97.5% (active) in experiment [2]; 97.1% (active) in experiment [3]; 97.5% (active) in experiment [4]; 96.9% (active) in experiment [5]; 98.3% (active) in experiment [6].

For the compound `COc1ccc(C[C@@H]2Cc3cc(OC)c(OC)cc3CN2C)cc1`, the growth inhibition is 27.4% in experiment [1]; 4.6% in experiment [2]; 19.6% in experiment [3]; 5.65% in experiment [4]; 10.9% in experiment [5]; 21.4% in experiment [6].

Regarding `COC1OC(COC(=O)c2ccc([N+](=O)[O-])cc2)C(SC#N)C1O` (stereo unspecified), the growth inhibition was 27.4% in experiment [1]; 2.05% in experiment [2]; 26.2% in experiment [3]; -18.3% in experiment [4]; -10.6% in experiment [5]; 33.2% in experiment [6].

For `COC(=O)CC1(O)C(C=C(C)C)C(C(=O)OC)C(=O)C(C(=O)OC)C1C(=O)OC` (stereo unspecified), the growth inhibition in experiment [1] is -10.8%; in experiment [2], -7.15%; in experiment [3], -28.9%; in experiment [4] it was -3.5%; in experiment [5], -32.2%; in experiment [6] it was -1.25%.

With `CNc1nc(C(F)(F)F)nc(Cl)c1N`, the growth inhibition is 10% in experiment [1]; 2.5% in experiment [2]; 13.4% in experiment [3]; -7.95% in experiment [4]; 15.3% in experiment [5]; 7.4% in experiment [6].

Consider `CC(O)C1OC(O)C2OC(C)(C)OC12` (stereo unspecified), for which the growth inhibition is 20.1% in experiment [1]; 17.4% in experiment [2]; 16.4% in experiment [3]; -4.35% in experiment [4]; 14.6% in experiment [5]; 7.9% in experiment [6].

`OC(COc1ccccc1)COc1ccccc1`: the growth inhibition in experiment [1] is 1.35%; in experiment [2], 2.45%; in experiment [3] it was 16.4%; in experiment [4], -18.7%; in experiment [5], 8.1%; in experiment [6], 3.1%.

Turning to `O=C1CCC23CC(C=CC=C12)n1c(=O)n(-c2ccccc2)c(=O)n13` (stereo unspecified), the growth inhibition in experiment [1] is 13.2%; in experiment [2] it was -1.55%; in experiment [3], 4.1%; in experiment [4], 21.1%; in experiment [5], -14.7%; in experiment [6] it was 16.7%.

As for `COC(=O)C1(C2(C(=O)OC)NC(C)=C(c3ccccc3)C(=O)O2)NC(C)=C(c2ccccc2)C(=O)O1` (stereo unspecified), the growth inhibition in experiment [1] is 15.2%; in experiment [2], -7.3%; in experiment [3], -6.95%; in experiment [4] it was 8.3%; in experiment [5] it was -5.15%; in experiment [6], 15%.

As to `CC(C)CN(CC(=O)Nc1cccc(Cl)c1)CC(C)C`, the growth inhibition is -4.35% in experiment [1]; 11.9% in experiment [2]; 4.15% in experiment [3]; -17.9% in experiment [4]; 5.25% in experiment [5]; 2.1% in experiment [6].

In the case of `Fc1ccc(-c2cc(-c3cccs3)cc(-c3ccccc3)n2)cc1`, the growth inhibition in experiment [1] is 8.6%; in experiment [2] it was -9.45%; in experiment [3] it was 21.2%; in experiment [4], 8.55%; in experiment [5], 20.8%; in experiment [6] it was 11.1%.

For `CCNC(=O)N(Cc1ccccc1)Cc1ccccc1`, the growth inhibition in experiment [1] is 7.55%; in experiment [2], 8.65%; in experiment [3] it was 6.05%; in experiment [4] it was 13.3%; in experiment [5] it was 23.5%; in experiment [6], -20.6%.

Take `Cc1c(Cl)cccc1NC(=O)C(=O)C(C(=O)c1ccccc1-c1ccccc1)C1OC(=O)c2ccccc21` (stereo unspecified): the growth inhibition in experiment [1] is -31.9%; in experiment [2] it was -44.5%; in experiment [3], -14.3%; in experiment [4], -41.8%; in experiment [5], 11.9%; in experiment [6], -23%.

Take `O=C(Nc1ccc(Cl)cc1)OC(C(=O)c1ccccn1)c1ccccn1` (stereo unspecified): the growth inhibition in experiment [1] is 0.25%; in experiment [2], 13.7%; in experiment [3], -17.6%; in experiment [4], 5.75%; in experiment [5], 7.1%; in experiment [6] it was 8.5%.

Regarding `Clc1ccc(CCn2ccc3ccccc32)c(Cl)c1`, the growth inhibition is -12.6% in experiment [1]; -10% in experiment [2]; 0.05% in experiment [3]; 7.2% in experiment [4]; 16.9% in experiment [5]; 4.35% in experiment [6].
